This assay can be described thus: NCI Yeast Anticancer Drug Screen. Data for the rad18 strain (AID 177). To be noted: S. cerevisiae rad18 mutant growth inhibition, hits give high values. As for the experimental part:
Growth inhibition of yeast strains with defined genetic alterations is measured as a screen for potential anti-cancer activity. Selected strains with alterations in DNA damage repair or cell cycle control were exposed to compounds and growth inhibition was measured relative to vehicle treated controls. The strain used in this assay is rad18

Growth inhibition data for eight compounds are collected here from PubChem BioAssay (NCI).

About 79,000 compounds went through this panel and 15% of them were active in at least one assay; those are over-represented in the sample as a whole. Values without a mark were called inactive. Calls of active or inactive are those of the source. Rule as the data show it: active = growth inhibition above about 70%; inactive = the rest.

For the compound `OC1(c2ccccc2)C2CC=CC2C1(c1ccccc1)c1ccccc1` (stereo not given), the growth inhibition (at 1.2 µM) was -8%; the growth inhibition (at 3.7 µM) is -4%; the growth inhibition (at 11.0 µM) was -4%; the growth inhibition (at 33.0 µM) was 1%; the growth inhibition (at 100.0 µM) was 41%.

In the case of `COc1ccc2nc3cccc([N+](=O)[O-])c3c(NCCNCCO)c2c1`, the growth inhibition (at 1.2 µM) is 95% (active); the growth inhibition (at 3.7 µM) is 96% (active); the growth inhibition (at 11.0 µM) was 96% (active); the growth inhibition (at 33.0 µM) was 95% (active); the growth inhibition (at 100.0 µM) was 95% (active).

Consider `CN(C)/C(=N/C(=S)Nc1ccccc1)SCc1ccccc1`, for which the growth inhibition (at 1.2 µM) was -4%; the growth inhibition (at 3.7 µM) was -1%; the growth inhibition (at 11.0 µM) is 1%; the growth inhibition (at 33.0 µM) is 16%; the growth inhibition (at 100.0 µM) was 24%.

With `COc1ccccc1/C=C\C(=O)C1COCN1` (stereo not given), the growth inhibition was 0% (at 1.2 µM); 5% (at 3.7 µM); 15% (at 11.0 µM); 67% (at 33.0 µM); 98% (active) (at 100.0 µM).

On to `C[n+]1c(/C=C/c2ccc(/C=N/NC(=O)c3ccc(C(=O)N/N=C/c4ccc(/C=C/c5cn6ccccc6[n+]5C)cc4)cc3)cc2)cn2ccccc21`, for which the growth inhibition is, setting by setting: (at 1.2 µM) 46%; (at 3.7 µM) 98% (active); (at 11.0 µM) 95% (active); (at 33.0 µM) 96% (active); (at 100.0 µM) 93% (active).

`c1ccc(-c2cc(C3CO3)c3ccccc3n2)cc1` (stereo not given): the growth inhibition was 2% (at 1.2 µM); 11% (at 3.7 µM); 53% (at 11.0 µM); 89% (active) (at 33.0 µM); 97% (active) (at 100.0 µM).

In the case of `O=C(O)CNC(c1ccccc1)(c1ccccc1)c1ccccc1`, the growth inhibition (at 1.2 µM) is -5%; the growth inhibition (at 3.7 µM) is -6%; the growth inhibition (at 11.0 µM) was -4%; the growth inhibition (at 33.0 µM) was 89% (active); the growth inhibition (at 100.0 µM) was 97% (active).

For the compound `O=[N+]([O-])c1cccc2nc3ccccc3c(NCCCN3CCCCC3)c12`, the growth inhibition runs as follows: (at 1.2 µM) 96% (active); (at 3.7 µM) 95% (active); (at 11.0 µM) 97% (active); (at 33.0 µM) 98% (active); (at 100.0 µM) 99% (active).
